Source: PubChem BioAssay (NCATS)
Results filed as inconclusive are left out. Calls of active or inactive are those of the source. Calls come from the whole dose curve; as a rule, active = well fitted inhibition curve with a large enough effect; inconclusive = small, poorly fitted or top-dose-only effect; inactive = flat fitted curve, though single readings scatter.

How the values were obtained:
Test in all cases: qHTS profiling for inhibitors of Plasmodium falciparum proliferation (AID 504749); note: nearly all actives have a fitted effect of over 60% in size
Conditions in all cases: P. falciparum in erythrocytes, SYBR Green DNA, 72 h; series mostly up to 28.7 µM
[1] = test system: CP262
Summary of the method: (§1)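 P. falciparum-infected erythrocytes (0.3% parasitemia, 2.5% hematocrit) incubated with compound 72 h at 37 C, 5% CO2. Parasite DNA detected by SYBR Green after lysis, overnight at room temperature; normalised to 0.29 uM artemisinin and DMSO.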

[2] = test system: CP265
Summary of the method: as §1

[3] = test system: CP266
Summary of the method: as §1

[4] = test system: CP268
Summary of the method: as §1

[5] = test system: CP269
Summary of the method: as §1

[6] = test system: CP286
Summary of the method: as §1

[7] = test system: CP291
Summary of the method: as §1

[8] = test system: CP297
Summary of the method: as §1

[9] = test system: CP305
Summary of the method: as §1

[10] = test system: CP315
Summary of the method: as §1

Measured: Potency

CCCCCC(N)=O
inactive: all assays above

O=c1[nH]c(=O)c2ccccc2o1
inactive: all assays above

NS(=O)(=O)c1cc(-c2nn[nH]n2)c(NCc2cccs2)cc1Cl
inactive: all assays above

CCS(=O)(=O)CCn1c([N+](=O)[O-])cnc1C
inactive: all assays above

NC(N)=NCCN1CCCCCCC1
inactive: all assays above

CCN(CC)CC1CCCCN1CC(=O)N1c2ccccc2C(=O)Nc2cccnc21 (centres undefined)
inactive: all assays above

NCC1CCC(C(=O)Oc2ccc(CCC(=O)O)cc2)CC1 (centres undefined)
inactive: all assays above

O=C(CN1CCNCC1)NC1CCCCC1
inactive: all assays above

O=C(OOC(=O)c1ccccc1)c1ccccc1
not listed: [8]
inactive: all other assays above

O=C(Cn1ccnc1[N+](=O)[O-])NCc1ccccc1
inactive: all assays above

CCCCCCCCCCCCCCCCCCO
inactive: all assays above

COc1ccc(NS(=O)(=O)c2ccc(N)cc2)nn1
inactive: all assays above

O=C(Cn1ccnc1[N+](=O)[O-])NCCO
not listed: [8]
inactive: all other assays above

COc1ccc(C(=O)NCc2ccc(OCCN(C)C)cc2)cc1OC
not listed: [7]
inactive: all other assays above

OCC(O)CS (centres undefined)
inactive: all assays above

COc1ccccc1OC(=O)Oc1ccccc1OC
not listed: [8]
inactive: all other assays above

CCN(CC)S(=O)(=O)c1ccc(C(=O)O)cc1
inactive: all assays above

CC1CCc2cc(F)cc3c(=O)c(C(=O)O)cn1c23 (centres undefined)
not listed: [7]
inactive: all other assays above

CN(C/C=C/C#CC(C)(C)C)Cc1cccc2ccccc12
not listed: [6]
inactive: all other assays above

NC(N)=NS(=O)(=O)c1ccc(N)cc1
inactive: all assays above
